From PubChem BioAssay (Tox21)
Inconclusive results are not listed. Calls of active or inactive are those of the source. Unless noted, calls follow the shape of the dose curve; as a rule, active = well fitted curve in the direction sought with a large enough effect in the repeat runs; inconclusive = weak or mixed curves; inactive = no such curve, though single readings can be large; an effect the other way counts as inactive or inconclusive.

How the values were obtained:
[1] = qHTS assay for small molecule agonists of the p53 signaling pathway (AID 651631; calls by dose curve; also: nearly all actives have a fitted effect of over 15% in size)
Procedure, shortened: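 HCT-116 cells carrying a stable p53 response element–beta-lactamase reporter were plated, rested 5 h at 37 °C, then exposed to compound in DMSO for 16 h at 37 °C; reporter activity was read as FRET substrate fluorescence after 2 h at room temperature.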

[2] = qHTS assay for small molecules that induce genotoxicity in human embryonic kidney cells expressing luciferase-tagged ATAD5 (AID 651632); also: nearly all actives have a fitted effect of over 15% in size
Procedure, shortened: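 DMSO vehicle served as the control. HEK293T reporter cells, 16 hr at 37C, then 30 min Amplite at room temperature; ATAD5 induction is measured as luciferase activity.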

[3] = qHTS assay for small molecule agonists of the p53 signaling pathway - cell viability (AID 651633; calls by dose curve; also: series mostly up to about 83 µM; nearly all actives have a fitted effect of over 30% in size)
Procedure, shortened: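 p53RE-bla cells, seeded at 4,000 per well and rested 5 h at 37 C/5% CO2, received compounds in DMSO for 16 h at 37 C. CellTiter-Glo was then added, and luminescence was read after 30 min at room temperature to gauge cytotoxicity.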

[4] = qHTS assay for small molecules that induce genotoxicity in human embryonic kidney cells expressing luciferase-tagged ATAD5 - cell viability (AID 651634; calls by dose curve; also: nearly all actives have a fitted effect of over 25% in size)
Procedure, shortened: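 Here HEK293T cells with the ATAD5 luciferase reporter are incubated with test compounds for 15.5 hr, and cytotoxicity is then gauged by measuring protease activity in live cells using fluorescence.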

[5] = qHTS assay for small molecule disruptors of the mitochondrial membrane potential - cell viability (AID 720634; calls by dose curve;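 also: human HepG2 liver cancer cells; series mostly up to about 83 µM; nearly all actives have a fitted effect of over 20% in size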)
Procedure, shortened: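 Viability of HepG2 cells is scored from ATP content by luminescence; cells are exposed to compound for 1 hr at 37 C and 5% CO2, then dosed with m-MPI dye before the CellTiter-Glo reagent.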

[6] = qHTS assay for small molecule disruptors of the mitochondrial membrane potential (AID 720635)
Procedure, shortened: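 HepG2 cells (2,000/well) attached overnight at 37C, then took compound for 1 hr at 37C, 5% CO2. Mito-MPS dye was added for 30 min; fluorescence was read at 490/535 nm (monomers) and 540/590 nm (aggregates).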

[7] = qHTS assay to test for compound auto fluorescence at 590 nm (red) in HepG2 cells (AID 720674)
Procedure, shortened: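 Compound auto-fluorescence is scored relative to Rose Bengal sodium, measured at 540/590 nm in live HepG2 cultures after 1 hr compound contact (37 C, 5% CO2).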

[8] = qHTS assay to test for compound auto fluorescence at 535 nm (green) in HepG2 cells (AID 720675)
[9] = qHTS assay to test for compound auto fluorescence at 460 nm (blue) in HEK293 cells (AID 720678)
Procedure, shortened: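 HEK293 cells (2,000 per well, medium with 10% dialyzed FBS) attached for 4-5 hr at 37C, then received compound and stood overnight at 37C, 5% CO2. Blue fluorescence was read at Ex/Em 405/460 nm and expressed relative to triamterene.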

[10] = qHTS assay to test for compound auto fluorescence at 590 nm (red) in HEK293 cells (AID 720679)
Procedure, shortened: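 HEK293 cells (2,000/well, medium with 10% dialyzed FBS) attached for 4-5 hr at 37C, received 23 nL compound and were incubated overnight at 37C, 5% CO2. Red fluorescence was then read at 540/590nm Ex/Em, referenced to Rose Bengal sodium.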

[11] = qHTS assay to test for compound auto fluorescence at 535 nm (green) in HEK293 cells (AID 720680)
[12] = qHTS assay to test for compound auto fluorescence at 460 nm (blue) in HEK293 cell free culture (AID 720681)
Procedure, shortened: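 Test compounds were pinned into cell-free culture medium (DMEM with 10% FBS) and fluorescence was read directly at Ex/Em 405/460 nm. Signals were expressed as fluorescence equivalents of triamterene, with DMSO vehicle as control.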

[13] = qHTS assay to test for compound auto fluorescence at 535 nm (green) in HEK293 cell free culture (AID 720682)
Procedure, shortened: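 Read-out: 485/535 nm fluorescence intensity, calibrated against fluorescein. Medium only (DMEM + 10% FBS, no cells); test compound or DMSO vehicle added by pintool before plate reading.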

[14] = qHTS assay to test for compound auto fluorescence at 590 nm (red) in HEK293 cell free culture (AID 720683)
Procedure, shortened: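 Tox21 10K library compounds were pinned into cell-free DMEM with 10% FBS and fluorescence was read at excitation 540 nm. Activity is expressed as Rose Bengal sodium equivalency.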

[15] = qHTS assay to test for compound auto fluorescence at 590 nm (red) in HepG2 cell free culture (AID 720684)
Procedure, shortened: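 Ex 540 / Em 590 nm read of compound in cell-free MEM (10% FBS). Rose Bengal sodium reference.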

[16] = qHTS assay to test for compound auto fluorescence at 460 nm (blue) in HepG2 cell free culture (AID 720685)
Procedure, shortened: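 Cell-free plates of MEM plus 10% FBS received 23 nL compound or DMSO vehicle; blue-channel (405/460 nm) intensity scored against triamterene as reference fluorophore.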

[17] = qHTS assay to test for compound auto fluorescence at 535 nm (green) in HepG2 cell free culture (AID 720686)
[18] = qHTS assay to test for compound auto fluorescence at 460 nm (blue) in HepG2 cells (AID 720687)
Procedure, shortened: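 Cells (2,000/well in MEM with 10% FBS) attached overnight at 37 C, then were exposed to compound or DMSO for 1 hr at 37 C, 5% CO2. Fluorescence read at Ex/Em 405/460 nm, expressed as triamterene-equivalent signal.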

[19] = molecular target: Glucocorticoid receptor (Homo sapiens) (UniProt P04150); experiment: qHTS assay to identify small molecule agonists of the glucocorticoid receptor (GR) signaling pathway (AID 720691; active = well fitted activation curve with a large enough effect in the signal ratio in the repeat runs, not every such curve was filed as active; the % refers to the signal ratio)
Procedure, shortened: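 Compounds in DMSO, alongside positive controls, were added to GR-bla HeLa reporter cells and incubated 18 h at 37 C; GRE-driven beta-lactamase was detected by fluorescence after 2 h with FRET substrate at room temperature.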

[20] = molecular target: Glucocorticoid receptor (Homo sapiens) (UniProt P04150); experiment: qHTS assay to identify small molecule antagonists of the glucocorticoid receptor (GR) signaling pathway (AID 720692; active = well fitted inhibition curve with a large enough effect in the signal ratio in the repeat runs, not every such curve was filed as active; the % refers to the signal ratio)
Procedure, shortened: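 In a 1536-well cell format, compounds were added 4 h after seeding GR-bla HeLa cells, together with dexamethasone at 5 nM final; reporter activity was measured by FRET-substrate fluorescence following 18 h at 37 C.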
% is scaled to controls: 0 for no effect and ±100 for the full control effect.

Chain of Glucocorticoid receptor (Homo sapiens) (P04150 whole entry, looked up): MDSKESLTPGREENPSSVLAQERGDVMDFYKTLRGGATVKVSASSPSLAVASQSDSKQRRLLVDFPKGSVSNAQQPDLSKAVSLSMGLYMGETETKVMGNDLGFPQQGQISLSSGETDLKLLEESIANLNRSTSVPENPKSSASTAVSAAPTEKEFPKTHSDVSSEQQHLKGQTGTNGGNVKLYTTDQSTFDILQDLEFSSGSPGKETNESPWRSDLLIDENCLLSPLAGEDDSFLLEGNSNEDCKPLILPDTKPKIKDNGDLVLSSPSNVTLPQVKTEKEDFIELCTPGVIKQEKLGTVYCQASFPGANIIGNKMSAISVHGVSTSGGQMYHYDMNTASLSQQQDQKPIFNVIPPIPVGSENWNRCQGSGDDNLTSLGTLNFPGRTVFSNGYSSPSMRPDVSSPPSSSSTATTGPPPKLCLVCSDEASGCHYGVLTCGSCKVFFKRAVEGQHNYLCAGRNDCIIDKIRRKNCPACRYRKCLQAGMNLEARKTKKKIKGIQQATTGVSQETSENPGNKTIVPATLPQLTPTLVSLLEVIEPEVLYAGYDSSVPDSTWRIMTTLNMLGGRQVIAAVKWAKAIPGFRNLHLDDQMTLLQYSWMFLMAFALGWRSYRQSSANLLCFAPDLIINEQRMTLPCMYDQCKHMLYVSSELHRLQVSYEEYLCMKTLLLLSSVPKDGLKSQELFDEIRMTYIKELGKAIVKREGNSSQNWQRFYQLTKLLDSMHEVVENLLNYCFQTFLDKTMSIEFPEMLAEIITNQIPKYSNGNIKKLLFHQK

COC(=O)c1cccc(Cl)c1
inactive: outcome [1] | outcome [2] | outcome [3] | Potency [4] | outcome [5] | Potency [6] | outcome [7] | outcome [8] | outcome [9] | outcome [10] | outcome [11] | outcome [12] | outcome [13] | outcome [14] | outcome [15] | outcome [16] | outcome [17] | outcome [18]

c1ccc(-c2nn[nH]n2)cc1
inactive: outcome [1] | outcome [2] | outcome [3] | Potency [4] | outcome [5] | Potency [6] | outcome [7] | outcome [8] | outcome [9] | outcome [10] | outcome [11] | outcome [12] | outcome [13] | outcome [14] | outcome [15] | outcome [16] | outcome [17] | outcome [18]

Cc1c(N)cccc1Cl
inactive: outcome [1] | outcome [2] | outcome [3] | Potency [4] | outcome [5] | Potency [6] | outcome [7] | outcome [8] | outcome [9] | outcome [10] | outcome [11] | outcome [12] | outcome [13] | outcome [14] | outcome [15] | outcome [16] | outcome [17] | outcome [18] | Potency [19] | outcome [20]

N[C@@H](CSCCCO)C(=O)O
inactive: outcome [1] | outcome [2] | outcome [3] | Potency [4] | outcome [5] | Potency [6] | outcome [7] | outcome [8] | outcome [9] | outcome [10] | outcome [11] | outcome [12] | outcome [13] | outcome [14] | outcome [15] | outcome [16] | outcome [17] | outcome [18] | outcome [20]

N#CCC(=O)NN
inactive: outcome [1] | outcome [2] | outcome [3] | Potency [4] | outcome [5] | Potency [6] | outcome [7] | outcome [8] | outcome [9] | outcome [10] | outcome [11] | outcome [12] | outcome [13] | outcome [14] | outcome [15] | outcome [16] | outcome [17] | outcome [18] | Potency [19] | outcome [20]

CC(C)(C)NC[C@H](O)COc1cccc2c1CCCC2=O
inactive: outcome [1] | outcome [2] | outcome [3] | Potency [4] | outcome [5] | Potency [6] | fluorescence, relative to Rose Bengal [7] -0.105% [at 18.6 µM] | fluorescence, % of fluorescein control [8] 0.0562% [at 18.6 µM] | fluorescence, % of triamterene [9] 0.103% [at 18.6 µM] | fluorescence, % of fluorescent control [10] 0.133% [at 18.6 µM] | fluorescence, % of fluorescein [11] 0.0019% [at 18.6 µM] | fluorescence, % of fluorescent control [12] 0.0024% [at 18.6 µM] | activity change [13] -0.0347% [at 18.6 µM] | fluorescence, % of fluorescent control [14] -0.286% [at 18.6 µM] | fluorescence, % of Rose Bengal [15] 0.355% [at 18.6 µM] | fluorescence, % of fluorescent control [16] -0.0088% [at 18.6 µM] | fluorescence, % of fluorescein control [17] -0.0049% [at 18.6 µM] | fluorescence, % of fluorescent control [18] 0.0464% [at 18.6 µM] | Potency [19] | outcome [20]

O=C(O)CSCC(=O)NC1CCSC1=O (configuration not stated)
inactive: outcome [1] | outcome [2] | outcome [3] | Potency [4] | outcome [5] | Potency [6] | outcome [7] | outcome [8] | outcome [9] | outcome [10] | outcome [11] | outcome [12] | outcome [13] | outcome [14] | outcome [15] | outcome [16] | outcome [17] | outcome [18]

Cn1nnc2c(C(N)=O)ncn2c1=O
inactive: outcome [1] | outcome [2] | outcome [3] | Potency [4] | outcome [5] | Potency [6] | outcome [7] | outcome [8] | outcome [9] | outcome [10] | outcome [11] | outcome [12] | outcome [13] | outcome [14] | outcome [15] | outcome [16] | outcome [17] | outcome [18]

O=C(CN1CCNCC1)NC1CCCCC1
inactive: outcome [1] | outcome [2] | outcome [3] | Potency [4] | outcome [5] | Potency [6] | outcome [7] | outcome [8] | outcome [9] | outcome [10] | outcome [11] | outcome [12] | outcome [13] | outcome [14] | outcome [15] | outcome [16] | outcome [17] | outcome [18] | Potency [19] | outcome [20]

CC1(C)Oc2ccc(C#N)cc2[C@@H](N2CCCC2=O)[C@@H]1O
inactive: outcome [1] | outcome [2] | outcome [3] | Potency [4] | outcome [5] | Potency [6] | outcome [7] | outcome [8] | outcome [9] | outcome [10] | outcome [11] | outcome [12] | outcome [13] | outcome [14] | outcome [15] | outcome [16] | outcome [17] | outcome [18] | Potency [19] | outcome [20]

Cc1cc(-c2ccccc2)nnc1NCCN1CCOCC1
inactive: outcome [1] | outcome [2] | outcome [3] | Potency [4] | outcome [5] | Potency [6] | outcome [7] | outcome [8] | outcome [9] | outcome [10] | outcome [11] | outcome [12] | outcome [13] | outcome [14] | outcome [15] | outcome [16] | outcome [17] | outcome [18]

C#CCN[C@@H]1CCc2ccccc21
inactive: outcome [1] | outcome [2] | outcome [3] | Potency [4] | outcome [5] | Potency [6] | outcome [7] | outcome [8] | outcome [9] | outcome [10] | outcome [11] | outcome [12] | outcome [13] | outcome [15] | outcome [16] | outcome [17] | outcome [18]

CCOC(CN1CCN(CC(C)C(=O)c2ccccc2)CC1)c1ccccc1 (configuration not stated)
inactive: outcome [1] | outcome [2] | outcome [3] | Potency [4] | outcome [5] | Potency [6] | outcome [7] | outcome [8] | outcome [9] | outcome [10] | outcome [11] | outcome [12] | outcome [13] | outcome [15] | outcome [16] | outcome [17] | outcome [18] | Potency [19]

CCC(C)C(=O)OCCc1ccccc1 (configuration not stated)
inactive: outcome [1] | outcome [2] | outcome [3] | Potency [4] | outcome [5] | Potency [6] | outcome [7] | outcome [8] | outcome [9] | outcome [10] | outcome [11] | outcome [12] | outcome [13] | outcome [14] | outcome [15] | outcome [16] | outcome [17] | outcome [18] | Potency [19] | outcome [20]

CC(C)CCOC(=O)c1ccccc1
inactive: outcome [1] | outcome [2] | outcome [3] | Potency [4] | outcome [5] | Potency [6] | outcome [7] | outcome [8] | outcome [9] | outcome [10] | outcome [11] | outcome [12] | outcome [13] | outcome [14] | outcome [15] | outcome [16] | outcome [17] | outcome [18]
